Experiment [1] in a line: NCI Yeast Anticancer Drug Screen. Data for the rad50 strain (AID 155).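 Further: 0% = growth of vehicle-only cultures of the same strain.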 The following applies: S. cerevisiae rad50 strain growth inhibition; at 50.0 µM; stronger effect = higher value. The essentials: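 Inhibition values express reduced yeast growth in compound-treated cultures relative to vehicle-treated controls.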
The nature of experiment [2]: NCI Yeast Anticancer Drug Screen. Data for the mec2-1 strain (AID 157). The following applies: S. cerevisiae mec2-1 strain, at 50.0 µM, stronger effect = higher value. In outline: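 Mutant yeast (mec2-1) grown with compound; growth inhibition relative to vehicle control reported.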
A short description of experiment [3]: NCI Yeast Anticancer Drug Screen. Data for the sgs1 mgt1 strain (AID 161).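 Further: 0% = growth of cultures given vehicle only.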 The following applies: S. cerevisiae sgs1 mgt1 strain, at 50.0 µM, stronger effect = higher value. The essentials:
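Yeast cells carrying a defined DNA-repair defect were exposed to test compounds. Growth inhibition was measured relative to vehicle-treated controls.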

The nature of experiment [4]: NCI Yeast Anticancer Drug Screen. Data for the cln2 rad14 strain (AID 165).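 Further: 0% = growth equal to vehicle treated cultures.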 The following applies: S. cerevisiae cln2 rad14 strain, at 50.0 µM, stronger effect = higher value. In outline: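 Readout is yeast growth inhibition versus vehicle-treated controls, using a strain with cln2 and rad14 alterations exposed to compound.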
The nature of experiment [5]: NCI Yeast Anticancer Drug Screen. Data for the bub3 strain (AID 167). To be noted: S. cerevisiae bub3 mutant strain, at 50.0 µM, stronger effect = higher value. In outline: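 Steps: expose the mutant yeast strain to compound; grow alongside vehicle-treated cultures; measure growth; express inhibition against the vehicle cultures.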
A short description of experiment [6]: NCI Yeast Anticancer Drug Screen. Data for the mlh1 rad18 strain (AID 175). The following applies: S. cerevisiae mlh1 rad18 strain growth inhibition; at 50.0 µM; stronger effect = higher value. The essentials:
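Genetically defined yeast (DNA repair-deficient) exposed to compounds; growth inhibition determined relative to vehicle.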

About 79,000 compounds went through this panel and 15% of them were active in at least one assay; those are over-represented in the sample as a whole. A number with no mark means an inactive call. Active and inactive are the calls of the source. No stated cut-off is given here; in the data, active means growth inhibition above about 70%; inactive means the rest.

`Cc1nc2cc(N)c(Cl)cc2[nH]1`: the growth inhibition in experiment [1] is -6.5%; in experiment [2] it was 14.8%; in experiment [3] it was 9.95%; in experiment [4], -7.15%; in experiment [5], 10.5%; in experiment [6] it was -0.6%.

In the case of `OCC1OC(c2scc3c(=S)nc[nH]c23)C(O)C1O` (centres undefined), the growth inhibition is -5.9% in experiment [1]; -13.7% in experiment [2]; -9.45% in experiment [3]; 19.6% in experiment [4]; 12.6% in experiment [5]; -11.2% in experiment [6].

Take `CCOC(=O)/C(C)=C\C1C(C)=CC(=O)CC1(C)C` (centres undefined): the growth inhibition in experiment [1] is -0.05%; in experiment [2] it was -16.1%; in experiment [3], -5.1%; in experiment [4], -29%; in experiment [5], 20.4%; in experiment [6], -7.15%.

For `CC1(C)CC23C(=O)N(c4ccccc4)C(=Nc4ccccc4)NC2=CC(C#N)=C(C#N)C3O1` (centres undefined), the growth inhibition in experiment [1] was 2.6%; in experiment [2] it was -3.9%; in experiment [3] it was 5.3%; in experiment [4], 23.9%; in experiment [5], 0.85%; in experiment [6] it was -15.8%.

Turning to `CC(C)(C)N(OC(=O)c1ccccc1)C(=O)c1ccccc1`, the growth inhibition is 3.25% in experiment [1]; 4.35% in experiment [2]; 0.4% in experiment [3]; 5.45% in experiment [4]; 0.6% in experiment [5]; 14.4% in experiment [6].

Regarding `COC(=O)[C@@]1(NC(=O)C(CC(=O)OC(C)(C)C)NC(=O)OC(C)(C)C)C[C@H]1C` (some centres undefined), the growth inhibition in experiment [1] is -48.8%; in experiment [2] it was -28.6%; in experiment [3], -33.2%; in experiment [4], 6.15%; in experiment [5] it was -3.25%; in experiment [6], -14%.

As for `O=c1c2cc([N+](=O)[O-])ccc2sc2ccsc12`, the growth inhibition in experiment [1] is 1.6%; in experiment [2], 2.55%; in experiment [3], -4.95%; in experiment [4], -2.85%; in experiment [5], -10.6%; in experiment [6] it was 11.9%.

`COc1c(C)c(OC)c(C(=O)CC(C)C)c(OC)c1C`: the growth inhibition is 0.4% in experiment [1]; 5.05% in experiment [2]; 35.2% in experiment [3]; 20.4% in experiment [4]; 19.7% in experiment [5]; -29.6% in experiment [6].

As to `O=C(Nc1ccc(Br)cc1)C(=O)C(C(=O)c1ccccc1F)C1OC(=O)c2ccccc21` (centres undefined), the growth inhibition in experiment [1] was -17.6%; in experiment [2] it was -1.65%; in experiment [3] it was -13.8%; in experiment [4], -50.9%; in experiment [5], -5.4%; in experiment [6], 7%.

On to `COC(=O)C1=CCS(=O)(=O)C1`, for which the growth inhibition is -7.45% in experiment [1]; -7.8% in experiment [2]; -4.3% in experiment [3]; 6.1% in experiment [4]; 15% in experiment [5]; -9.5% in experiment [6].

`Cc1c(C)c(C)c(CNNC(=S)Nc2ccc(S(=O)(=O)N3CCCCC3)cc2)c(C)c1C`: the growth inhibition in experiment [1] was -4.5%; in experiment [2], -17.9%; in experiment [3] it was 9.25%; in experiment [4], 8.6%; in experiment [5], 6.4%; in experiment [6], 7.6%.

As for `O=C1C(CO)=C[C@H](O)[C@H]2O[C@@H]12`, the growth inhibition in experiment [1] is -4.3%; in experiment [2], 0.3%; in experiment [3], -9.45%; in experiment [4] it was 7.85%; in experiment [5], 8.65%; in experiment [6], -29.4%.

With `CC(=O)OC1C(O)C(C)OC(OC2C(C)OC(OC(=O)[C@@H]3CC[C@@H]4[C@H](C3)OC3(C[C@@H](OC(=O)/C=C/c5ccccc5)[C@@H](C)CO3)[C@@]43CO3)C(O)C2OC(C)=O)C1O` (some centres undefined), the growth inhibition is 91% (active) in experiment [1]; 93.4% (active) in experiment [2]; 92.2% (active) in experiment [3]; 90.1% (active) in experiment [4]; 91.1% (active) in experiment [5]; 91.8% (active) in experiment [6].

As to `COC(=O)c1cc(OC)c2cccnc2c1Nc1ccccc1`, the growth inhibition is -7.75% in experiment [1]; 12.2% in experiment [2]; 9.25% in experiment [3]; 0.6% in experiment [4]; 11.1% in experiment [5]; -6.8% in experiment [6].

Take `FC(F)(F)C(F)(F)C(F)(F)c1nnnn1-c1ccccc1`: the growth inhibition was 10.8% in experiment [1]; -0.8% in experiment [2]; -17.1% in experiment [3]; 3.3% in experiment [4]; -13.3% in experiment [5]; -17.1% in experiment [6].

Consider `COC(=O)C1(CC(=O)c2ccncc2)NC(=S)NC(=O)C1C#N` (centres undefined), for which the growth inhibition is 2% in experiment [1]; -11.8% in experiment [2]; -19.1% in experiment [3]; -22.4% in experiment [4]; -22.8% in experiment [5]; -5.75% in experiment [6].

In the case of `CCC(O)C1CCCCC1O` (centres undefined), the growth inhibition was -8.95% in experiment [1]; 8.35% in experiment [2]; -3.8% in experiment [3]; 15.7% in experiment [4]; 15.2% in experiment [5]; 2.45% in experiment [6].

With `O=[N+]([O-])c1ccc(OS(=O)(=O)c2ccccc2)cc1`, the growth inhibition was -3.25% in experiment [1]; 7.9% in experiment [2]; -5.35% in experiment [3]; -3.95% in experiment [4]; 4.05% in experiment [5]; 9.65% in experiment [6].

Consider `COc1nc2cc3c(cc2n2cccc12)oc1ccccc13`, for which the growth inhibition was 11.9% in experiment [1]; 7.5% in experiment [2]; -4% in experiment [3]; 12.2% in experiment [4]; -1.75% in experiment [5]; -2.65% in experiment [6].

Regarding `CC(=O)OCC1OC(OCC[N+](C)(C)C)C(OC(C)=O)C(OC(C)=O)C1OC(C)=O` (centres undefined), the growth inhibition is -1.65% in experiment [1]; 14.9% in experiment [2]; -15.6% in experiment [3]; -2.4% in experiment [4]; -7.35% in experiment [5]; 15.3% in experiment [6].

As for `CC(CC(=O)O)C(C)(C#N)C(=O)O` (centres undefined), the growth inhibition in experiment [1] is 1.8%; in experiment [2] it was 1.4%; in experiment [3] it was 2.8%; in experiment [4] it was -41.5%; in experiment [5] it was 0.05%; in experiment [6], -4.95%.

In the case of `CCNC(=O)C1CC2C=CC1C2` (centres undefined), the growth inhibition is -1.25% in experiment [1]; 2.1% in experiment [2]; 4.2% in experiment [3]; 12.6% in experiment [4]; 3.05% in experiment [5]; 1.5% in experiment [6].

Take `O=[N+]([O-])c1cc2c(cc1Br)C1C(C3C2C2(Cl)C(Cl)=C(Cl)C3(Cl)C2(Cl)Cl)C2(Cl)C(Cl)=C(Cl)C1(Cl)C2(Cl)Cl` (centres undefined): the growth inhibition in experiment [1] is 31.7%; in experiment [2], 5.4%; in experiment [3], 24.6%; in experiment [4] it was 11.8%; in experiment [5] it was 11.2%; in experiment [6], 8.1%.

Take `COc1ccc(-c2cc(C(=O)Nc3cc(Cl)cc(Cl)c3)c3ccccc3n2)cc1`: the growth inhibition in experiment [1] was -13.7%; in experiment [2] it was -18.6%; in experiment [3], -25.8%; in experiment [4], -0.85%; in experiment [5] it was -17.6%; in experiment [6], 1.55%.

Consider `COc1cc(C(C#N)NNC(=O)Cc2ccccc2)cc(OC)c1OC` (centres undefined), for which the growth inhibition in experiment [1] is -18.9%; in experiment [2], -54.1%; in experiment [3], -53.9%; in experiment [4], 18.5%; in experiment [5], -45.8%; in experiment [6], -49.8%.

`COc1ccccc1C1c2cc3c(cc2OC(O)(CO)C1C(=O)O)OCO3` (centres undefined) (tested in a mixture with another compound): the growth inhibition in experiment [1] was -18.4%; in experiment [2] it was -22.7%; in experiment [3] it was -15.3%; in experiment [4], -14%; in experiment [5] it was -20.6%; in experiment [6], -3.15%.

With `CCN(CC)CCS(=O)(=O)CCS(=O)(=O)CCN(CC)CC`, the growth inhibition in experiment [1] is 18.5%; in experiment [2], 10.9%; in experiment [3], 25.2%; in experiment [4], 25.2%; in experiment [5], 4.4%; in experiment [6] it was 14.2%.

Turning to `Cc1[nH]c(=O)nc(N/N=C/c2ccc(Cl)cc2)c1C(=O)Nc1ccc(Cl)cc1`, the growth inhibition in experiment [1] is -5.35%; in experiment [2], 16.4%; in experiment [3], -3.9%; in experiment [4], 1.65%; in experiment [5] it was -34.4%; in experiment [6], -12.5%.

As to `O=C(O)c1ccccc1Oc1ccc([N+](=O)[O-])cc1[N+](=O)[O-]`, the growth inhibition was 4.3% in experiment [1]; 16.8% in experiment [2]; 32% in experiment [3]; -82% in experiment [4]; 26.8% in experiment [5]; 20.1% in experiment [6].

Turning to `O=C(NN1C(=O)C(Cl)C1c1ccccc1Cl)c1ccccc1O` (centres undefined), the growth inhibition in experiment [1] was -48.1%; in experiment [2] it was -35.9%; in experiment [3], -49.1%; in experiment [4], -5.55%; in experiment [5] it was -21%; in experiment [6], -36%.

As for `COc1ccc2ccccc2c1C=O`, the growth inhibition was 33.5% in experiment [1]; 23% in experiment [2]; 40.1% in experiment [3]; -16.2% in experiment [4]; 5.45% in experiment [5]; 47.8% in experiment [6].

For the compound `O=C1c2ccccc2C2(Br)C(=O)c3ccccc3C12Br` (centres undefined), the growth inhibition in experiment [1] is 98.6% (active); in experiment [2], 99% (active); in experiment [3] it was 98.8% (active); in experiment [4], 98.5% (active); in experiment [5] it was 98.5% (active); in experiment [6], 98.9% (active).

On to `CC1=C(C#[N+][O-])C(C)(C)CCC1`, for which the growth inhibition in experiment [1] was 1.05%; in experiment [2], 5.1%; in experiment [3] it was -2.9%; in experiment [4], 10.1%; in experiment [5], -23.9%; in experiment [6], -16.2%.

As to `C/C=C/Cc1ccc(O)cc1`, the growth inhibition in experiment [1] is 4.9%; in experiment [2], -6%; in experiment [3], -1%; in experiment [4], -25.4%; in experiment [5], -1.4%; in experiment [6], -1.05%.

These data come from PubChem BioAssay (NCI).
